# A selection: hits, their analogues and other compounds. The true share with any hit is near 3.4%.
# GPR151 activ = activators of human GPR151, primary screen, cell-based, PathHunter beta-arrestin, luminescence; PathHunter beta-arrestin GPR151 cells; G-protein coupled receptor 151 (Homo sapiens), Q8TDV0; activation, % at 11.2 µM; AID 1508602, 2020; 650,000 tested, 1% active; in the data active means activation above about 4.9%;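 further: 0% = median of compound wells and 100% = cells with positive control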
# MITF inh = MITF inhibitors, primary screen, biochemical, AlphaScreen, human | Microphthalmia-associated transcription factor (Homo sapiens), O75030 | AlphaScreen MITF homodimerization, bead proximity signal | inhibition, % at 2.6 µM | 650,000 tested, 0.91% active | AID 1259374, 2018; in the data active means inhibition above about 50%;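 further: 0% = vehicle wells with protein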
# Target sequence (O75030 whole entry, looked up): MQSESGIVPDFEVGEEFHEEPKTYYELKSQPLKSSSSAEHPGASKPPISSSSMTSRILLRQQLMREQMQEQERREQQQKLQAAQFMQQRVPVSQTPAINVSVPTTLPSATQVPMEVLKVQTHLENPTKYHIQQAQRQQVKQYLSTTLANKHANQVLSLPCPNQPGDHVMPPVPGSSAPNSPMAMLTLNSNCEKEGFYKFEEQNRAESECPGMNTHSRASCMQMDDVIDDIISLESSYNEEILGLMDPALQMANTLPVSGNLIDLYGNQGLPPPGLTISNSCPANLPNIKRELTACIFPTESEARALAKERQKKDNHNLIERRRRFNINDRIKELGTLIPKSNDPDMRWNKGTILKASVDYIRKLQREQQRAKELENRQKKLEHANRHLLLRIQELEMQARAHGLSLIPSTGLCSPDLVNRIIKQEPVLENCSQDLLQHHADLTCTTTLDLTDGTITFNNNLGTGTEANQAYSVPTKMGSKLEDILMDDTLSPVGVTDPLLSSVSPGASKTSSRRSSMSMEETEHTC
# FBW7 activator = FBW7 E3 ligase activators, primary screen, biochemical, AlphaScreen, human. F-box/WD repeat-containing protein 7 (Homo sapiens), Q969H0. 650,000 tested, 0.13% active. AlphaScreen FBW7–phospho-cyclin E peptide binding, activator screen. normalized activity (activation), % at 26.1 µM; in the data active means normalized activity above about 1.9%;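 further: purified mutant Fbw7 with reduced substrate affinity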
# TEAD-YAP inh = TEAD-YAP interaction inhibition, primary screen, TEAD-YAP interaction inhibitor project, luminescence, HEK-TIYL cells | TEAD-Gal4/YAP UAS-luciferase luminescence | inhibition, % at 9.12 µM | 640,000 tested, 1.4% active; in the data active means inhibition above about 32%;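 further: 0% = median of test compound wells and 100% = reference inhibitor wells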
# * = called active by the depositor; ! = a repeat was not active.
SMILES,GPR151 activ,MITF inh,FBW7 activator,TEAD-YAP inh
Cc1nc(NCCCO)c2c(-c3cccs3)csc2n1,0.7,4.0,0.4,32.1*
Cc1nc2ccccn2c1C(=O)NC1CCCc2ccccc21 (stereo unspecified),1.9,0.9,-0.1,39.6*
O=C(CCC(=O)c1ccc(Cl)cc1)OCc1ccc([N+](=O)[O-])cc1,0.9,-3.5,-0.1,1.9
CCOc1ccccc1C1CC(c2ccc(Br)cc2)Nc2ncnn21 (stereo unspecified),-1.2,-5.0,-0.3,-2.9
COc1ccc(-n2ncc3c(N4CCOCC4)ncnc32)cc1,-4.9,0.9,-0.1,90.6*
O=C(CCCc1ccccc1)Nc1cccc(N2CCC(NC3CCOCC3)CC2)c1,2.3,-11.5,0.0,0.1
CCN(CC)C(=O)N1c2ccccc2C=Cc2ccccc21,0.0,-2.0,-0.1,62.0*
OCCC1CCCCN1c1ccnc2c(-c3ccc(O)cc3)cnn12 (stereo unspecified),-1.1,-4.1,0.2,92.8*
CC(=O)N1CCc2cc(Br)cc(S(=O)(=O)NC3CCCC3)c21,0.7,7.7,0.0,3.2
CCN(CC)c1ccc2c(c1)OC(N)=C(C#N)C2c1cccnc1 (stereo unspecified),0.1,-5.1,-0.1,53.6*
O=C(O)C1Nc2ccccc2C2C=CCC12 (stereo unspecified),0.3,75.2*,-1.9,-5.7
COc1ccc(Nc2nc(C)c3ccccc3n2)cc1,0.6,3.2,0.0,-51.2
CCOc1ccccc1NC(=O)c1nc(-c2ccncc2)no1,-0.6,13.0,0.1,3.6
O=[N+]([O-])c1c(N2CCCC2)ncnc1N1CCCC1,0.5,-1.7,0.0,6.0
CCOc1ccc(N(CC)S(=O)(=O)c2ccc3c(c2)oc(=O)n3C)cc1,2.1,15.5,0.0,47.8*
O=C1CCCC2=C1C(c1cccs1)N(C(=O)c1ccccc1)c1ccccc1N2 (stereo unspecified),-0.5,2.5,-0.1,3.5
COc1ccc(-n2c(C)c(C)n3c4c(=O)n(C(C)C(C)=O)c(=O)n(C)c4nc23)c(OC)c1 (stereo unspecified),-0.8,16.6,0.1,7.4
CCOC(=O)c1ccc(Nc2cc(C)nc(-c3ccccc3)n2)cc1,2.9,6.9,0.0,39.5*
CCC(Sc1nc2ccccc2c(=O)n1Cc1ccccc1OC)C(=O)NCc1cccnc1 (stereo unspecified),-1.0,-1.7,0.0,-7.6
COc1ccc(NC(=O)N(C(C)C)C2CCN(C(C)=O)CC2)c(OC)c1,1.0,4.4,0.0,-4.2
CC(=NCCCN1CCOCC1)c1c(C)[nH]n(-c2nc3ccccc3s2)c1=O,-8.3,0.1,-1.6,32.9*!
Cc1nn(C)cc1CN1CCC(c2[nH]ncc2-c2cccc(F)c2)CC1,-0.9,4.9,0.0,-6.6
O=C(OCC(=O)N1CCN(Cc2ccccc2)CC1)c1cc(O)c(O)c(O)c1,-0.6,84.0*,0.1,-10.7
O=C(OCCNC1=C(n2nnc3ccccc32)C(=O)c2ccccc2C1=O)c1ccccc1,-0.2,7.2,-1.1,-6.4
CCCCOC(=O)c1cccc(NC(=O)COc2ccc(Cl)cc2Cl)c1,1.0,-4.1,0.1,57.4*
SMILES,GPR151 activ,MITF inh,FBW7 activator,TEAD-YAP inh
COC(=O)c1ccccc1NC(=O)CN(c1ccccc1Cl)S(C)(=O)=O,1.7,5.0,-0.1,-0.9
CCOC(=O)C1=C(C)NC(SC)=NC1c1ccc(OC)cc1OC (stereo unspecified),-1.6,8.0,-0.3,5.0
Nc1nonc1/C(=N/OC(=O)c1ccccc1)N1CCOCC1,0.7,-17.1,-0.1,-2.0
CCCC(=O)NC(c1ccccc1)c1ccc2cccnc2c1O (stereo unspecified),-0.6,50.1,-1.9,84.6*
O=c1cc(-c2ccccc2)oc2c(O)c(O)ccc12,-0.8,11.4,0.2,42.6*
Cc1nc(C)n(-c2ccc(Nc3nccc(-c4cccc(-n5cncn5)c4)n3)cc2)n1,-0.2,9.2,0.0,44.5*
O=c1cnnc(N/N=C/c2c(O)ccc3ccccc23)[nH]1,-1.8,117.1*,-0.2,88.0*
CC1CCN(CC(=O)Nc2ccccc2N2CCCCC2)CC1,1.7,16.6,-0.1,4.6
COC(=O)c1nn(-c2ccc3c(c2)CCN3C(C)=O)cc1O,-10.5,-2.5,0.0,94.5*
COc1cc(Nc2nc(-c3c(C)noc3C)ncc2C)cc(OC)c1OC,1.3,-3.3,-0.2,-1.4
Cn1nnnc1SCc1nnc(-c2ccccc2)o1,0.9,-2.9,-0.2,-25.1
COc1ccccc1OCc1nc2ccc(-c3ccnc(N)n3)cc2[nH]1,-0.3,12.4,0.2,14.2
COc1ccc(NC(=O)CCS(=O)(=O)Cc2ccccc2)c([N+](=O)[O-])c1,-0.2,-6.8,-0.3,58.2*
N#Cc1cccc(-n2ncc3cc(Nc4ccccc4Cl)ccc32)c1,-0.6,-14.6,2.0*,-7.5
CC1=C(C(=O)Nc2cccc(F)c2)C(c2cccs2)C2=C(CC(C)(C)CC2=O)N1 (stereo unspecified),1.5,-8.5,0.0,58.3*
c1ccc(Nc2nc(Nc3ccc(N4CCOCC4)cc3)c3[nH]cnc3n2)cc1,0.6,2.9,0.0,47.0*
COc1cccc(C(=O)N/N=C(\C)CC(=O)Nc2ccc(Br)cc2)c1,-0.5,8.8,1.3,-0.8
COc1ccc(NC(=O)c2scc3c2CCCC3)cc1,-6.0,-10.2,-0.1,40.3*
Cc1ccc(S(=O)(=O)/N=C2/C=C(ON=C3C=CC(=O)C=C3)C(=O)c3ccccc32)cc1,-2.5,7.5,-0.5,45.4*
CC1CCN(c2nc3ncccc3nc2-c2ccccc2)CC1,-0.3,11.1,2.1*,-1.5
Cc1ccc(C(=O)NC(C)c2ccccc2)c(C)c1 (stereo unspecified),-1.2,8.2,0.0,-3.8
COc1ccc(-c2cn3nc(CNc4ccc(NC(C)=O)cc4)n4c3c2CCCC4)cc1,1.1,14.2,-0.1,12.1
CCc1ccccc1-n1c(SCC(=O)Nc2nccs2)nnc1-c1cccnc1,0.4,5.6,-0.1,56.6*
O=C(c1cc(F)c(F)cc1F)N1CCN2C(=O)[C@@H]3CCCN3C(=O)[C@H]2C1,-0.1,-1.7,0.0,-5.5
CCc1c(C)nc2ncnn2c1NCCc1ccc(OC)cc1,0.4,-1.4,0.0,65.8*
COc1cc(Nc2nc3ccc(C)cc3n3cnnc23)cc(OC)c1OC,0.9,19.9,0.0,33.9*
CO[C@H]1[C@@H]([C@@]2(C)O[C@@H]2CC=C(C)C)[C@]2(CC[C@H]1OC(=O)/C=C/C=C/C=C/C=C/C(=O)O)CO2,1.3,-6.2,0.0,45.7*
